Reference: PubChem BioAssay (Tox21)
Inconclusive results are not listed. Activity calls are given as the source filed them. Unless noted, calls come from the whole dose curve; as a rule, active = well fitted curve in the direction sought with a large enough effect in the repeat runs; inconclusive = weak or mixed curves; inactive = no such curve, though single readings can be large; an effect the other way counts as inactive or inconclusive.

How the values were obtained:
[1] = qHTS assay to identify small molecule antagonists of the sonic hedgehog signaling (Shh) pathway (AID 1259369; calls by dose curve; note: nearly all actives have a fitted effect of over 45% in size)
Summary of the method: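 Conditioned medium drives Shh signalling in 3T3Gli1-Luc cells; compounds in DMSO co-applied, 24hr at 37 C, then luciferase luminescence.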

[2] = molecular target: Estrogen receptor beta (Homo sapiens) (UniProt Q92731); test: qHTS assay to identify small molecule agonists of the estrogen receptor beta (ER-beta) signaling pathway (AID 1259377; active = well fitted activation curve with a large enough effect in the signal ratio in the repeat runs, not every such curve was filed as active; the % refers to the signal ratio)
Sequence of Estrogen receptor beta (Homo sapiens) (Q92731 whole entry, looked up): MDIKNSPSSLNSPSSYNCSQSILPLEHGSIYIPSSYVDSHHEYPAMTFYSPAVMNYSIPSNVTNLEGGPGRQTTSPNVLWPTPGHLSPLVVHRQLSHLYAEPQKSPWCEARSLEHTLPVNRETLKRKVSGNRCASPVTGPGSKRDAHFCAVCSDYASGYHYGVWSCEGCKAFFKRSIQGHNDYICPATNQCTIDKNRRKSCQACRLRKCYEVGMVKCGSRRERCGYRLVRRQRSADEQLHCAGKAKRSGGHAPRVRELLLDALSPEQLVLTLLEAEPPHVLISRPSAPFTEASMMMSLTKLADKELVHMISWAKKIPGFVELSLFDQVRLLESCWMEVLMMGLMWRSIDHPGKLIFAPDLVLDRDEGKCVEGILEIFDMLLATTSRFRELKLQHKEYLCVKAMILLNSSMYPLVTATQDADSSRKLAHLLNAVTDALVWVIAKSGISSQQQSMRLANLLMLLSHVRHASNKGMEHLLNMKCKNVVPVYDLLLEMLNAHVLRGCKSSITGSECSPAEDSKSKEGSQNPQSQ
Summary of the method: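 HEK293T ER-beta-UAS-bla; 2% charcoal-stripped FBS; cells pre-incubated 6 hr, compound 16 hr, 37C/5% CO2; LiveBLAzer B/G FRET substrate 2 h RT; fluorescence intensity read.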

[3] = molecular target: Estrogen receptor beta (Homo sapiens) (UniProt Q92731); test: qHTS assay to identify small molecule antagonists of the estrogen receptor beta (ER-beta) signaling pathway (AID 1259378; active = well fitted inhibition curve with a large enough effect in the signal ratio in the repeat runs, not every such curve was filed as active; the % refers to the signal ratio)
Summary of the method: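 Antagonist mode: compounds added to beta-lactamase reporter HEK293T ER-beta-UAS cells stimulated with E2 (1nM final), 16 hr at 37C. LiveBLAzer B/G FRET substrate, 2 hours room temperature, fluorescence read-out.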

[4] = qHTS assay to identify small molecule agonists of the androgen receptor (AR) signaling pathway in the presence of an antagonist - cell viability counter screen (AID 1259379);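 note: MDA-kb2 human breast cancer cells carrying an MMTV luciferase reporter; series mostly up to about 92 µM; nearly all actives have a fitted effect of over 25% in size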
Summary of the method: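 A CellTiter-Fluor read-out measured viability of MDA-kb2 reporter cells (MMTV promoter with AR and GR response elements). Treatment: nilutamide 3.0uM final with compounds at 15 concentrations, 16 hr, 37C, 0% CO2.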

[5] = qHTS assay to identify small molecule agonists of the estrogen receptor beta (ER-beta) signaling pathway - cell viability counter screen (AID 1259380); note: nearly all actives have a fitted effect of over 30% in size
Summary of the method: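 Cells used were ER-beta-UAS-bla HEK293T in medium with 2% charcoal-stripped FBS. They were treated for 16 hr at 37C. Viability came from CellTiter-Glo luminescence.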

[6] = qHTS assay to identify small molecule antagonists of the estrogen receptor beta (ER-beta) signaling pathway - cell viability counter screen (AID 1259382); note: series mostly up to about 92 µM; nearly all actives have a fitted effect of over 55% in size
Summary of the method: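 Agonist-stimulated (1nM E2) ER-beta-UAS-bla HEK293T cells are incubated with library compounds for 16 hr at 37C. Cell viability is then assessed in the reporter-assay wells by adding CellTiter-Glo and reading luminescence after 30 min.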

[7] = molecular target: Estrogen receptor (Homo sapiens) (UniProt P03372); test: qHTS assay to identify small molecule agonists of the estrogen receptor alpha (ER-alpha) signaling pathway in the presence of an antagonist (AID 1259383; calls by dose curve; note: top concentration of the series differs between compounds; nearly all actives have a fitted effect of over 15% in size)
Sequence of Estrogen receptor (Homo sapiens) (P03372 whole entry, looked up): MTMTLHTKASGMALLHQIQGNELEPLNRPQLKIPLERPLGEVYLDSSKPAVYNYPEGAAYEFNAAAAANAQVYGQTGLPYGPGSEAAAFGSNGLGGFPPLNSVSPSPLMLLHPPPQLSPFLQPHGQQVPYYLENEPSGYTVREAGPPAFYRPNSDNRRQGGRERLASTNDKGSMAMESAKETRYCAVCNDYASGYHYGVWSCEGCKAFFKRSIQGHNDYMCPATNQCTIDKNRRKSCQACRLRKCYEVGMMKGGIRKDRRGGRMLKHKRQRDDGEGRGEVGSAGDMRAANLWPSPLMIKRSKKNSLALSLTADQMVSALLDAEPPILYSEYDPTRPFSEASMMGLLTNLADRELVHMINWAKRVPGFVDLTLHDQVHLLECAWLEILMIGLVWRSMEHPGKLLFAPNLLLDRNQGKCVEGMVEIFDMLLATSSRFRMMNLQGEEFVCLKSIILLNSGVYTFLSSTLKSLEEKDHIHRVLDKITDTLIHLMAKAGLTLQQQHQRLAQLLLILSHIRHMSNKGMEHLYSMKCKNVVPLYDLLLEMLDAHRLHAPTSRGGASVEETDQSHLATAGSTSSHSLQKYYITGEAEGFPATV
Summary of the method: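 Using VM7Luc4E2 cells seeded 24hr before treatment, antagonist ICI-182,780 (10.0nM final) was added, followed by compounds at 15 concentrations. Plates incubated 22hr; ONE-Glo luminescence quantified reporter activity.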

[8] = qHTS assay to identify small molecule agonists or antagonists of the thyroid stimulating hormone receptor (TSHR) signaling pathway - wild type cell line counter screen (AID 1259384; calls by dose curve)
Summary of the method: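 Counter screen in untransfected Hek293: compounds (15-point titration, triplicate) plus phosphodiesterase inhibitor Ro20-1724 added after 18 h plating; 30 min RT. Intracellular cAMP via competitive d2/cryptate immunoassay, 1 h incubation.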

[9] = molecular target: Thyrotropin receptor (Homo sapiens) (UniProt P16473); test: qHTS assay to identify small molecule antagonists of the thyroid stimulating hormone receptor (TSHR) signaling pathway (AID 1259385; calls by dose curve; note: nearly all actives have a fitted effect of over 20% in size)
Sequence of Thyrotropin receptor (Homo sapiens) (P16473 whole entry, looked up): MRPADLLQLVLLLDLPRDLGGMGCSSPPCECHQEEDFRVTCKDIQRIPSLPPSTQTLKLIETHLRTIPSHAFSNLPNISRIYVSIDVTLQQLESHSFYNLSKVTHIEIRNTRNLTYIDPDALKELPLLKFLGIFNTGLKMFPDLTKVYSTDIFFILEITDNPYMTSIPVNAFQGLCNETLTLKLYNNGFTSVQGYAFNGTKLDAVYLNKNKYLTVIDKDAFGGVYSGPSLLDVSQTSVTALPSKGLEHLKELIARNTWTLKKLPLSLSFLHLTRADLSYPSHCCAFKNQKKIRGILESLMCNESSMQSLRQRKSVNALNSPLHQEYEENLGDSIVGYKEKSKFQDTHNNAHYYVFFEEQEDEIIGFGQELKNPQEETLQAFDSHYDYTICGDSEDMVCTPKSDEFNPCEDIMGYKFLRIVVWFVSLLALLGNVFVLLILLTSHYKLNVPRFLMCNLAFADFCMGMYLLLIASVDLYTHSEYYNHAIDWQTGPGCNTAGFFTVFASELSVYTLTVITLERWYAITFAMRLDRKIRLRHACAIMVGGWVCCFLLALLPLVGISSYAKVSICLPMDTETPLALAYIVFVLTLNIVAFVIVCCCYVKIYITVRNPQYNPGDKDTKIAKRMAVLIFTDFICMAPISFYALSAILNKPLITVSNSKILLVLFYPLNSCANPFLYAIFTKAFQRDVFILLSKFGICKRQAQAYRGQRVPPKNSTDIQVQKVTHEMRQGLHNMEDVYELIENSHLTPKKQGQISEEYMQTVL
Summary of the method: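 Antagonist mode: compound-treated TSHR-expressing HEK293 cells were stimulated with 1.5 ng/mL TSH (final) in presence of Ro20-1724 for 30 min at RT. HTRF cAMP detection after 1 h; each compound tested at 15 concentrations, triplicate.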

[10] = qHTS assay to identify small molecule agonists of the estrogen receptor alpha (ER-alpha) signaling pathway in the presence of an antagonist - cell viability counter screen (AID 1259386);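 note: series mostly up to about 92 µM; cells exposed to compounds for 22 h at 37 °C before the viability read; nearly all actives have a fitted effect of over 30% in size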
Summary of the method: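 ICI-182,780 at 10.0nM final accompanies the compound titration (15 concentrations, 22hr, 37C) on VM7Luc4E2 cells. The CellTiter-Fluor fluorescence readout runs in the same wells as the luciferase assay.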

[11] = molecular target: Progesterone receptor (Homo sapiens) (UniProt P06401); test: qHTS assay to identify small molecule agonists of the progesterone receptor (PR) signaling pathway (AID 1346784; calls by dose curve; note: nearly all actives have a fitted effect of over 30% in size)
Sequence of Progesterone receptor (Homo sapiens) (P06401 whole entry, looked up): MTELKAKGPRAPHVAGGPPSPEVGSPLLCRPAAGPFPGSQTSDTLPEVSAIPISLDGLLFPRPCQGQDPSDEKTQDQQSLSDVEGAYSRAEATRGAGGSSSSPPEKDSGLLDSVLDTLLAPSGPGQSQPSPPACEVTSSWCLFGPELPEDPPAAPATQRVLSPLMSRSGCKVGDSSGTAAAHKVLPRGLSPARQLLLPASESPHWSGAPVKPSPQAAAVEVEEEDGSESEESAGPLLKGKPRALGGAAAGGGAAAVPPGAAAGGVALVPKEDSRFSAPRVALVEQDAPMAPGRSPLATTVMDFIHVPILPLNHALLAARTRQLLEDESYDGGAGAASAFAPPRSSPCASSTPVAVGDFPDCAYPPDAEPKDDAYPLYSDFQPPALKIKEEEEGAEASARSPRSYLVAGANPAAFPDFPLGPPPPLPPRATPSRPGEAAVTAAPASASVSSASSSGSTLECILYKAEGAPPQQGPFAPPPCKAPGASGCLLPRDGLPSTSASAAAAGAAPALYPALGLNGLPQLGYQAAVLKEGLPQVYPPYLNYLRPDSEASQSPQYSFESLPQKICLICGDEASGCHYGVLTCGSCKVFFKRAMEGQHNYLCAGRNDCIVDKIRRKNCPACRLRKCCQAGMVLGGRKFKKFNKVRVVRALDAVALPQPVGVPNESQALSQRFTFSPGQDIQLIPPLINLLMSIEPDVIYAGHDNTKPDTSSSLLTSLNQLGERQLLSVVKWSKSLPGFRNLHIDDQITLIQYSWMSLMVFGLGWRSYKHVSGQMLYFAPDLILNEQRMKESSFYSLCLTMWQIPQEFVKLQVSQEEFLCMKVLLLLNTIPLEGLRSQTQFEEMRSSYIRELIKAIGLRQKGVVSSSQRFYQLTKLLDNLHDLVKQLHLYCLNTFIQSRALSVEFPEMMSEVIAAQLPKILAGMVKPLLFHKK
Summary of the method: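 Beta-lactamase reporter read-out: after 16 hr compound treatment at 37C and a further 2 hr at room temperature with LiveBLAzer B/G FRET substrate, fluorescence was measured in PR-UAS-bla HEK 293T cells grown in 2% charcoal-stripped serum.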

[12] = molecular target: Progesterone receptor (Homo sapiens) (UniProt P06401); test: qHTS assay to identify small molecule antagonists of the progesterone receptor (PR) signaling pathway (AID 1346795; active = well fitted inhibition curve with a large enough effect in the signal ratio in the repeat runs, not every such curve was filed as active; the % refers to the signal ratio)
Summary of the method: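 Read-out is fluorescence from the LiveBLAzer B/G FRET substrate, cleaved by a UAS-controlled beta-lactamase in PR-UAS-bla HEK293T cells after 16 hr exposure to compound plus 1 nM promegestone (final), followed by 2 hr at room temperature.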

[13] = qHTS assay to identify small molecule antagonists of the progesterone receptor (PR) signaling pathway - cell viability counter screen (AID 1346798);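 note: HEK293T PR-UAS-bla cells stimulated with the agonist R5020; series mostly up to about 92 µM; nearly all actives have a fitted effect of over 50% in size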
Summary of the method: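 HEK293T PR-UAS-bla, 2% charcoal-stripped FBS; 4 hr pre-plate; cpd + R5020, 16 h 37C; LiveBLAzer read first; then CellTiter-Glo 30 min RT, luminescence.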

[14] = qHTS assay to identify small molecule agonists of the progesterone receptor (PR) signaling pathway - cell viability counter screen (AID 1346799; calls by dose curve; note: nearly all actives have a fitted effect of over 45% in size)
Summary of the method: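 Luminescence from CellTiter-Glo, added after the beta-lactamase FRET read in the same wells, gave cytotoxicity in PR-UAS-bla HEK293T cells treated with compounds for 16 hr at 37C.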

[15] = qHTS assay to identify small molecule antagonists of the TGF-beta/Smad signaling pathway - cell viability counter screen (AID 1346824); note: nearly all actives have a fitted effect of over 50% in size
Summary of the method: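 Cytotoxicity counter-screen run in the same wells as the beta-lactamase Smad reporter read: CellTiter-Glo luminescence after 30 min at room temperature. HEK 293T SBE-bla cells had 5 hr compound exposure at 37 C with TGF-beta1 (0.25 ng/mL stock).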

[16] = qHTS assay to identify small molecule agonists of the TGF-beta/Smad signaling pathway - cell viability counter screen (AID 1346829); note: top concentration of the series differs between compounds; nearly all actives have a fitted effect of over 45% in size
Summary of the method: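 SBE-bla HEK 293T cells plated overnight, compound exposure 5 hr at 37 C. Viability read in the same wells by CellTiter-Glo luminescence after 30 min at room temperature, following the beta-lactamase read.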

[17] = qHTS assay to identify small molecule agonists of the TGF-beta/Smad signaling pathway (AID 1346859; active = well fitted activation curve with a large enough effect in the signal ratio in the repeat runs, not every such curve was filed as active; the % refers to the signal ratio; note: series mostly up to about 77 µM)
Summary of the method: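 SBE-bla HEK 293T, 4,000 cells/well, plated o/n; cpd in DMSO, 5 hr, 37 C/5% CO2; B/G FRET substrate 2 hr RT; ex 405, em 460/530 nm.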

[18] = molecular target: Thyrotropin-releasing hormone receptor (Homo sapiens) (UniProt P34981); test: qHTS assay to identify small molecule antagonists of the thyrotropin-releasing hormone receptor (TRHR) signaling pathway (AID 1346877; active = well fitted inhibition curve with a large enough effect in the repeat runs, not every such curve was filed as active; note: series mostly up to about 51 µM)
Sequence of Thyrotropin-releasing hormone receptor (Homo sapiens) (P34981 whole entry, looked up): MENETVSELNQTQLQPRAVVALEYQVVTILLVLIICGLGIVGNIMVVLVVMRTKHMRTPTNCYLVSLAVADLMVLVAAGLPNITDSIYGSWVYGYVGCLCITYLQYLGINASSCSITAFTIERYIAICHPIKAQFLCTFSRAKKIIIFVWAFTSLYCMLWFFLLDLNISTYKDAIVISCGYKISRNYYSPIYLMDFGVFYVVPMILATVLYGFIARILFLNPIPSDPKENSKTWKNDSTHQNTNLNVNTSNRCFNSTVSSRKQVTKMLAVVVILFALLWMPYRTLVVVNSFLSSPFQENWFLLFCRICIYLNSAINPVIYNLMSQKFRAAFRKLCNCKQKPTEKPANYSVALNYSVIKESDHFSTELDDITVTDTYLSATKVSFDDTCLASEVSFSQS
Summary of the method: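 Screening used HEK293 cells engineered with TRHR, with a brief 5 min room-temperature compound exposure preceding addition of TRH to 1 nM. The read-out was kinetic calcium-dye fluorescence, concentration-response from 15 doses in triplicate.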

[19] = molecular target: Thyrotropin-releasing hormone receptor (Homo sapiens) (UniProt P34981); test: qHTS assay to identify small molecule agonists of the thyrotropin-releasing hormone receptor (TRHR) signaling pathway (AID 1346891; calls by dose curve; note: series mostly up to about 58 µM)
Summary of the method: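 Intracellular calcium rise, read as fluorescence every second for 3 min, served as the agonist signal in dye-loaded HEK293 cells expressing TRHR; each compound ran at 15 concentrations in triplicate.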

[20] = molecular target: Androgen receptor (Homo sapiens) (UniProt P10275); test: qHTS assay to identify small molecule agonists of the androgen receptor (AR) signaling pathway in the presence of an antagonist (AID 1259381; calls by dose curve; note: nearly all actives have a fitted effect of over 15% in size)
Sequence of Androgen receptor (Homo sapiens) (P10275 whole entry, looked up): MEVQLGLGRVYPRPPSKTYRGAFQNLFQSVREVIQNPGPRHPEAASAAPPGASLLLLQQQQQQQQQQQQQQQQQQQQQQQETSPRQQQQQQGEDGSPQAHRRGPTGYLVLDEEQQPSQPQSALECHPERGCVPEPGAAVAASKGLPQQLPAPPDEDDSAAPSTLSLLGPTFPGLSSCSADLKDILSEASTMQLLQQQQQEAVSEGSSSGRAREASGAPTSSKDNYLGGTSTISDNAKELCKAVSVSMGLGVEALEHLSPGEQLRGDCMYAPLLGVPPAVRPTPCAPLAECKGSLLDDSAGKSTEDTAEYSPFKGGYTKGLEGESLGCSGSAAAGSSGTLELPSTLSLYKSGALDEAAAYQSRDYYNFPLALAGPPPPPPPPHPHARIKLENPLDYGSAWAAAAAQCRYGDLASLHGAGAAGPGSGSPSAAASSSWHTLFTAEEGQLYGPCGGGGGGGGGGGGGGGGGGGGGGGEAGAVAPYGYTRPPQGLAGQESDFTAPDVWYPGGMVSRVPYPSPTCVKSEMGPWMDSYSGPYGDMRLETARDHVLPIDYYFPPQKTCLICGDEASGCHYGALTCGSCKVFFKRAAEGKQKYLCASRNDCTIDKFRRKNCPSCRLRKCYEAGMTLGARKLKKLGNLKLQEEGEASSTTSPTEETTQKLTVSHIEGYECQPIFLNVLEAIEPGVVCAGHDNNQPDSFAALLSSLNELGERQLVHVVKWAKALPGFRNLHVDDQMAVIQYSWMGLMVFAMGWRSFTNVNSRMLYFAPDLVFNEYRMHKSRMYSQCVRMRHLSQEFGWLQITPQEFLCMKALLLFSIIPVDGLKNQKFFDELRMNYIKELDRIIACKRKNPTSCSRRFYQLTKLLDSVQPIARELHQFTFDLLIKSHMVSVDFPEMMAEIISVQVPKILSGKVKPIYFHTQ
Summary of the method: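 Using human MDA-kb2 cells with an MMTV promoter–luciferase construct (AR and GR response elements), agonist activity is scored under 3.0uM nilutamide (final) co-treatment; 16hr incubation, 37C, luminescence readout via ONE-Glo.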
% is set by controls: 0 for no effect and ±100 for the full control effect.

OCCC1CCCCN1 (stereo not given)
inactive: Potency [1] | Potency [2] | Potency [3] | Potency [4] | Potency [5] | Potency [6] | Potency [7] | Potency [8] | Potency [9] | Potency [10] | outcome [11] | Potency [12] | Potency [13] | Potency [14] | Potency [15] | Potency [16] | outcome [17]

CC(O)C1CCCCC1 (stereo not given)
inactive: Potency [1] | Potency [2] | Potency [3] | Potency [4] | Potency [5] | Potency [6] | Potency [8] | Potency [9] | Potency [10] | outcome [11] | Potency [12] | Potency [13] | Potency [14] | Potency [15] | Potency [16] | outcome [17] | outcome [18] | Potency [19]

CCOc1ccc(NC(=O)CC(C)=O)cc1
inactive: Potency [1] | Potency [2] | Potency [3] | Potency [4] | Potency [5] | Potency [6] | Potency [10] | outcome [11] | Potency [12] | Potency [13] | Potency [14] | Potency [15] | Potency [16] | outcome [17] | outcome [18] | Potency [19]

CCCCOC(O)CC (stereo not given)
inactive: Potency [1] | Potency [2] | Potency [3] | Potency [4] | Potency [5] | Potency [20] | Potency [6] | Potency [7] | Potency [8] | Potency [9] | Potency [10] | outcome [11] | Potency [12] | Potency [15] | Potency [16] | outcome [17] | outcome [18] | Potency [19]

O=C(CCN1CCN2CCCC2C1)N1c2ccccc2Sc2ccc(Cl)cc21 (stereo not given)
inactive: activity change, negative = inhibition [1] -18.5% [at 19 µM] | activation [2] -2.5% [at 19 µM] | activity, negative = inhibition [3] -12.6% [at 19 µM] | activity change, negative = cytotoxicity [4] -7.38% [at 19 µM] | activity change, negative = cytotoxicity [5] -14.2% [at 19 µM] | activation [20] -1.48% [at 19 µM] | activity change, negative = cytotoxicity [6] -9.75% [at 19 µM] | activation [7] -1.43% [at 19 µM] | cAMP activity change [8] -1.23% [at 18.9 µM, hits give high values] | activation [11] -2.53% [at 19 µM] | activity change, negative = inhibition [12] -10.4% [at 18.9 µM] | activity change, negative = cytotoxicity [13] -27.7% [at 18.9 µM] | activity change, negative = cytotoxicity [14] -27.9% [at 19 µM] | viability change, negative = cytotoxic [15] 0.3% [at 15.8 µM] | activity change, negative = cytotoxicity [16] -3.72% [at 15.8 µM] | activation [17] -2.07% [at 15.8 µM]

CC(C)c1cccc(C(C)C)c1NC(=O)NS(=O)(=O)c1cc(C(C)(C)O)co1
inactive: Potency [1] | Potency [2] | Potency [3] | Potency [4] | Potency [5] | Potency [6] | Potency [8] | Potency [9] | Potency [10] | outcome [11] | Potency [12] | Potency [13] | Potency [14] | Potency [15] | Potency [16] | outcome [17]

CC(C)CCCCCCOC(=O)c1ccc(C(=O)OCCCCCCC(C)C)c(C(=O)OCCCCCCC(C)C)c1
inactive: Potency [1] | Potency [2] | Potency [3] | Potency [4] | Potency [5] | Potency [6] | Potency [8] | Potency [9] | Potency [10] | outcome [11] | Potency [12] | Potency [13] | Potency [14] | Potency [16] | outcome [17] | Potency [19]

ClC(Cl)(Cl)c1ccc(C(Cl)(Cl)Cl)cc1
inactive: Potency [1] | Potency [2] | Potency [3] | Potency [4] | Potency [5] | Potency [6] | Potency [7] | Potency [8] | Potency [10] | outcome [11] | Potency [12] | Potency [13] | Potency [14] | Potency [15] | Potency [16] | outcome [17] | outcome [18] | Potency [19]
